Data taken from PubChem BioAssay (EPA / NIEHS).
Activity calls are given as the source filed them. The calls were made as follows: active = hit-call score of the fitted dose curve at least 0.9, where 1 is the maximum; inactive = score below 0.9. Peptide text beside a SMILES is read from it.

Assay: ATG_BRE_CIS: Attagene CIS-FACTORIAL HepG2 Assay for human Bone Morphogenetic Protein (BMP) Response Element (BRE) (AID 2282933)
Conditions: HepG2 BMP response element reporter, Attagene transcription factor profiling; actives raise or lower the signal
Description: ATG_CIS is a cell-based, multiplexed-readout assay that uses HepG2, a human liver cell line, with measurements taken at 24 hours after chemical dosing in a 24-well plate.ATG_BRE_CIS is one of 52 assay component(s) measured or calculated from the ATG_CIS assay. It is designed to make measurements of mRNA induction, a form of inducible reporter, as detected with fluorescence intensity signals by Reverse transcription polymerase chain reaction (RT-PCR) and Capillary electrophoresis technology.Data from the assay component ATG_BRE_CIS was analyzed into 1 assay endpoint. This assay endpoint, ATG_BRE_CIS, was analyzed with bidirectional fitting relative to DMSO as the negative control and baseline of activity. Using a type of inducible reporter, measures of mRNA for gain or loss-of-signal activity can be used to understand the reporter gene at the transcription factor-level as they relate to the gene SMAD1. Furthermore, this assay endpoint can be referred to as a primary readout, because this assay has produced multiple assay endpoints where this one serves a reporter gene function. To generalize the intended target to other relatable targets, this assay endpoint is annotated to the dna binding intended target family, where the subfamily is Smad protein.
Human liver HepG2 cells are transiently transfected with multiple reporter transcription units (MRTUs) in 6-well plates using FuGene 6 reagent (Roche; 3 ml FuGene/1 mg DNA). The MRTU constructs are regulated by a cis-regulating element (promoter). […] A major difference between the CIS and TRANS system is that in CIS activities of endogenous TFs are measured, whereas the TRANS assay evaluates changes in activities of exogenous, chimeric NR-Gal4 proteins. […] At the end of 24 hour incubation, total RNA was isolated using TriZol reagent (Invitrogen). The isolated RNA is then reverse-transcribed using oligo(dT) primer and Mo-MLV reverse transcriptase (Invitrogen) with DNAse I (Ambion) treatment for 30 min. The one-tenth of the produced cDNA was amplified by PCR using Taq DNA polymerase (Invitrogen) and two reporter sequence-specific primers. The PCR products were fluorescently labeled by primer extension with 6-arboxyfluorescein (6-FAM) 5'-labeled reporter sequence-specific primer (2 min at 95 C, 20 s at 68 C and 10 min at 72 C) and these products were digested with 5U of HpaI (New England Biolabs) for 2h at 37 C. The fragments were purified using Qiaquick PCR columns (Qiagen), analyzed on an ABI 3130xL genetic analyzer (Applied Biosystems) with peak positions identified by using a set of X-rhodamine (ROX)-labeled MapMarker1000 molecular weight standards (BioVentures). The raw capillary electrophoresis data was processed using Attagraph software (Attagene).

Q: For Cc1ccc(C)c(OCCCC(C)(C)C(=O)O)c1, which outcome is on record?
A: inactive

Q: For [Cl][Sc]([Cl])[Cl], which outcome is on record?
A: inactive

Q: With COC(=O)[C@H](Cc1ccccc1)NC(=O)[C@@H](N)CC(=O)O (H-Asp-Phe-OMe) as the compound, how does the outcome read?
A: inactive

Q: Which outcome does the source give for CCCC=C(C=O)CC here?
A: inactive

Q: For CCCCC/C=C\C/C=C\CCCCCCCC(=O)O, which outcome is on record?
A: inactive

Q: Which outcome does the source give for c1ccc(-c2nc3ccccc3[nH]2)cc1 here?
A: inactive

Q: With CCC(=O)C1CC(C(C)C)CC=C1C (stereo not given) as the compound, how does the outcome read?
A: inactive

Q: With c1ccc2cnccc2c1 as the compound, how does the outcome read?
A: inactive

Q: Which outcome does the source give for CCC(C)(O)CCCC(C)C (stereo not given) here?
A: inactive

Q: For O=C(OCCc1ccccc1)c1ccccc1, which outcome is on record?
A: inactive

Q: Which outcome does the source give for CCC1COC(=O)O1 (stereo not given) here?
A: inactive

Q: Which outcome does the source give for CC(=O)OC1CCCCC1 here?
A: inactive

Q: With CCCCCOC(=O)CCCCC as the compound, how does the outcome read?
A: inactive

Q: For O=S(=O)(O)c1ccc(N=Nc2c(O)ccc3ccccc23)cc1, which outcome is on record?
A: inactive

Q: Which AC50 does the source give for O=c1c(O)c(-c2ccc(O)cc2O)oc2cc(O)cc(O)c12 here?
A: 19.3 µM (active)

Q: With CCCCCC(=O)OCC as the compound, how does the outcome read?
A: inactive

Q: With CCCCCCCC(=O)OCC(COC(=O)CCCCCCC)OC(=O)CCCCCCC as the compound, how does the outcome read?
A: inactive

Q: For CC(C)(C)C1CCC(=O)CC1, which outcome is on record?
A: inactive

Q: With N=C1C=CC(=C(c2ccc(N)cc2)c2ccc(N)cc2)C=C1 as the compound, how does the AC50 read?
A: 33.4 µM (active)

Q: For CC(C)COC(=O)CC(C(=O)OCC(C)C)S(=O)(=O)O (stereo not given), which outcome is on record?
A: inactive

Q: Which outcome does the source give for CC1CC(=O)CC(C)(C)C1 (stereo not given) here?
A: inactive

Q: With C=CC(=O)NCOCCCC as the compound, how does the outcome read?
A: inactive

Q: Which outcome does the source give for CCN(CC)c1cccc(C)c1 here?
A: inactive

Q: With CC(CC(C)C)=NO as the compound, how does the outcome read?
A: inactive

Q: For CCc1cccc(C)c1N, which outcome is on record?
A: inactive

Q: With CC(=O)C(C)C as the compound, how does the outcome read?
A: inactive

Q: Which outcome does the source give for C=Cc1ccc(OC(C)=O)cc1 here?
A: inactive

Q: For CCCCCCCCC(CO)CCCCCC (stereo not given), which outcome is on record?
A: inactive

Q: With CCCC(C)C(=O)OCC (stereo not given) as the compound, how does the outcome read?
A: inactive

Q: With C[Si](C)(C)N[Si](C)(C)C as the compound, how does the outcome read?
A: inactive

Q: For COCC(=O)O, which outcome is on record?
A: inactive

Q: Which outcome does the source give for CCCC(CC)c1ccccc1 (stereo not given) here?
A: inactive

Q: Which outcome does the source give for O=C(O)c1cc(O)c2ccccc2c1O here?
A: inactive

Q: Which outcome does the source give for CCc1occc(=O)c1O here?
A: inactive

Q: Which outcome does the source give for NC(=O)Nc1ccccc1 here?
A: inactive

Q: Which outcome does the source give for CC(C)(c1ccccc1)c1ccc(Nc2ccc(C(C)(C)c3ccccc3)cc2)cc1 here?
A: inactive

Q: Which outcome does the source give for Clc1cc(Cl)c(Cl)c(Cl)c1Cl here?
A: inactive

Q: Which outcome does the source give for CCCC1CCCC(=O)O1 (stereo not given) here?
A: inactive

Q: Which outcome does the source give for CCC(C)c1ccccc1 (stereo not given) here?
A: inactive

Q: With CC(=O)OCC=C(C)C as the compound, how does the outcome read?
A: inactive
